PubChem BioAssay AID1159580 (chemical genetic matrix, 2015)
Among all 5,500 compounds or so, about 2,000 (36%) were called active. Inconclusive results (about 18%) are left out. Rule as the data show it: active = normalized growth mostly below about 0.91 (no sharp cut-off); inconclusive = no clear call, values can overlap the other calls; inactive = mostly above about 0.92. This is one part of the list.

Assay: chemical genetic growth profiling, strain panel (AID 1159580);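 also: tested at 20 µM; growth read once vehicle control cultures reached saturation at 30 °C; 1 = growth at the plate median or of vehicle wells; lower values mean less growth of the strain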
Conditions: S. cerevisiae deletion strains, growth OD
[1] = locus YDL101C, strain DUN1, active compounds read low
[2] = locus YHR030C, strain SLT2, active compounds read low

Measured: normalized growth

N/C(=N/OC(=O)c1cnn(-c2ccc([N+](=O)[O-])cc2)c1C(F)(F)F)c1ccc(Cl)cc1
inactive: locus YAR019C, strain CDC15, active compounds read low 0.985 | locus YBL105C, strain PKC1, active compounds read low 0.972 | locus YBR135W, strain CKS1, active compounds read low 0.964 | locus YBR136W, strain MEC1, active compounds read low 0.971 | locus YBR160W, strain CDC28, active compounds read low 0.974 | locus YDL017W, strain CDC7, active compounds read low 0.984 | locus YDL028C, strain MPS1, active compounds read low 0.985 | [1] 0.992 | locus YDL108W, strain KIN28, active compounds read low 0.975 | locus YDL132W, strain cdc53, active compounds read low 0.974 | locus YDL214C, strain PRR2, active compounds read low 0.937 | locus YDR052C, strain DBF4, active compounds read low 0.983 | locus YDR054C, strain cdc34, active compounds read low 0.97 | locus YDR226W, strain ADK1, active compounds read low 0.982 | locus YDR477W, strain SNF1, active compounds read low 0.944 | locus YER123W, strain YCK3, active compounds read low 0.96 | locus YER133W, strain GLC7, active compounds read low 0.82 | locus YFL009W, strain cdc4, active compounds read low 0.982 | locus YFL029C, strain CAK1, active compounds read low 0.973 | locus YFR003C, strain YPI1, active compounds read low 0.98 | locus YFR019W, strain FAB1, active compounds read low 0.974 | locus YFR028C, strain CDC14, active compounds read low 0.979 | locus YGR040W, strain KSS1, active compounds read low 0.916 | locus YGR052W, strain FMP48, active compounds read low 1.06 | locus YGR092W, strain DBF2, active compounds read low 0.964 | [2] 1.01 | locus YHR079C, strain IRE1, active compounds read low 1.04 | locus YHR082C, strain KSP1, active compounds read low 1.07 | locus YHR205W, strain SCH9, active compounds read low 0.699 | locus YIL147C, strain SLN1, active compounds read low 0.979 | locus YJL095W, strain BCK1, active compounds read low 1.04 | locus YJL128C, strain PBS2, active compounds read low 0.98 | locus YJL157C, strain FAR1, active compounds read low 0.973 | locus YJR016C, strain ILV3, active compounds read low 0.976 | locus YJR066W, strain TOR1 (second series), active compounds read low 0.955 | locus YJR066W, strain TOR1, active compounds read low 1.01 | locus YKL048C, strain ELM1, active compounds read low 0.993 | locus YKL067W, strain YNK1, active compounds read low 0.972 | locus YKL101W, strain HSL1, active compounds read low 0.983 | locus YKL193C, strain SDS22, active compounds read low 0.982 | locus YKL203C, strain TOR2, active compounds read low 1.04 | locus YLR113W, strain HOG1, active compounds read low 0.98 | locus YLR133W, strain CKI1, active compounds read low 0.881 | locus YLR403W, strain SFP1, active compounds read low 0.74 | locus YML070W, strain DAK1, active compounds read low 0.92 | locus YMR001C, strain CDC5, active compounds read low 0.981 | locus YMR205C, strain PFK2 (second series), active compounds read low 0.886 | locus YMR277W, strain FCP1, active compounds read low 0.981 | locus YNL006W, strain LST8, active compounds read low 0.99 | locus YNL020C, strain ARK1, active compounds read low 0.989 | locus YNL161W, strain CBK1, active compounds read low 0.979 | locus YNL183C, strain NPR1, active compounds read low 1.01 | locus YNL207W, strain RIO2, active compounds read low 0.98 | locus YNL222W, strain SSU72, active compounds read low 0.969 | locus YNL307C, strain MCK1 (second series), active compounds read low 0.987 | locus YOL078W, strain AVO1, active compounds read low 0.969 | locus YOL136C, strain PFK27, active compounds read low 0.979 | locus YOR061W, strain CKA2, active compounds read low 0.912 | locus YOR119C, strain RIO1, active compounds read low 1.06 | locus YOR231W, strain MKK1, active compounds read low 0.961 | locus YOR329C, strain SCD5, active compounds read low 0.985 | locus YPL031C, strain PHO85, active compounds read low 0.974 | locus YPL153C, strain RAD53, active compounds read low 0.976 | locus YPL204W, strain HRR25, active compounds read low 1.01 | locus YPL209C, strain IPL1, active compounds read low 0.978 | locus YPL256C, strain CLN2, active compounds read low 0.961 | locus YPR025C, strain CCL1, active compounds read low 0.973 | locus YPR106W, strain ISR1, active compounds read low 0.993 | locus YPR111W, strain DBF20, active compounds read low 0.976 | strain NNK1, active compounds read low 0.995 | strain TSCII, active compounds read low 0.989

CC1CC(=O)Nc2ccccc2N1C(=O)c1ccc([N+](=O)[O-])cc1 (centres undefined)
inactive: locus YAL013W, strain DEP1, active compounds read low 1.01 | locus YBR229C, strain ROT2, active compounds read low 1.01 | locus YCL061C, strain MRC1, active compounds read low 1.02 | [1] 1.05 | locus YDL134C, strain PPH21, active compounds read low 1.01 | locus YDR150W, strain NUM1, active compounds read low 0.937 | locus YEL061C, strain CIN8, active compounds read low 0.991 | locus YGR078C, strain PAC10, active compounds read low 1.03 | [2] 1.01 | locus YHR087W, strain rtc3, active compounds read low 0.978 | locus YJL187C, strain SWE1, active compounds read low 1.01 | locus YJR043C, strain POL32, active compounds read low 1.02 | locus YJR075W, strain HOC1, active compounds read low 1.01 | locus YLR039C, strain RIC1, active compounds read low 1.03 | locus YLR058C, strain SHM2 (second series), active compounds read low 0.998 | locus YLR085C, strain ARP6, active compounds read low 1.03 | locus YLR262C, strain YPT6, active compounds read low 1 | locus YML094W, strain GIM5, active compounds read low 1.02 | locus YMR219W, strain ESC1, active compounds read low 1.01 | locus YMR263W, strain SAP30, active compounds read low 1.05 | locus YNL153C, strain GIM3, active compounds read low 1.02 | locus YNL298W, strain CLA4 (second series), active compounds read low 1.05 | locus YNL322C, strain KRE1, active compounds read low 1 | locus YNR030W, strain Alg12, active compounds read low 1.02 | locus YOL006C, strain TOP1, active compounds read low 1.01 | locus YPL055C, strain LGE1, active compounds read low 0.996 | locus YPL241C, strain CIN2, active compounds read low 1.02 | locus YPR135W, strain CTF4, active compounds read low 1.03
